According to PubChem BioAssay (NCATS):
Values joined by “and” are separate entries in the source; they are usually repeats but may differ in a detail not shown here. Identical values can stand only once. Records with an inconclusive call do not appear. Active and inactive are the calls of the source. Calls come from the whole dose curve; as a rule, active = well fitted inhibition curve with a large enough effect; inconclusive = small, poorly fitted or top-dose-only effect; inactive = flat fitted curve, though single readings scatter.

Key:
CRL-7250 = normal cell line; assay: Cytotoxic Profiling of Annotated Libraries Using Quantitative High-Throughput Screening (AID 1296008); conditions: Five cell lines viability, CellTiter-Glo ATP luminescence, 48-72 h; max response: hits give low values; for max response: % is set by controls: 0 for no effect and ±100 for the full control effect
How it was run: (§1)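 Compounds were pin-transferred onto cells and incubated 48 or 72 hr at 37 degree Celsius, 95% humidity. CellTiter-Glo was added, plates sat 10 min at room temperature, then ATP-coupled luminescence was imaged as the viability read-out.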

HaCat = assay: as above; conditions: Five cell lines viability, CellTiter-Glo ATP luminescence, 48-72 h; max response: hits give low values
How it was run: as §1

HEK293 = assay: as above; conditions: Five cell lines viability, CellTiter-Glo ATP luminescence, 48-72 h; max response: hits give low values
How it was run: as §1

PC26 = assay: qHTS profiling for inhibitors of Plasmodium falciparum proliferation (AID 504749); conditions: P. falciparum in erythrocytes, SYBR Green DNA, 72 h; series mostly up to 28.7 µM
How it was run: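 Fluorescence of SYBR Green-bound parasite DNA, read at 485/535 nm, served as the growth measure. Infected erythrocytes were cultured with compound 72 h; artemisinin (0.29 uM) and DMSO wells defined the normalization range.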
Note: nearly all actives have a fitted effect of over 60% in size.
Potency is the fitted concentration of half-maximal effect.

c1ccc2c(Oc3nc(Nc4ccc(N5CCOCC5)cc4)c4ncn(C5CCCCC5)c4n3)cccc2c1
max response (CRL-7250): -3.84% (inactive) and 0.807% (inactive)
outcome (HaCat): inactive

C[C@]12CC[C@@H]3c4ccc(O)cc4CC[C@H]3[C@H]1CC[C@H]2O
Potency (HEK293): 20.9 µM (active)

O=C(Nc1nnc(-c2ccco2)o1)c1cc(-c2ccccc2)nc2ccccc12
Potency (CRL-7250): 16.6 µM (active)
max response (HaCat): -46% (inactive)

COc1cccc2c1C(=O)c1c(O)c3c(c(O)c1C2=O)C[C@@](O)(C(=O)CO)C[C@@H]3O[C@H]1C[C@H](N)[C@H](OC2CCCCO2)[C@H](C)O1 (some centres not stated)
Potency (PC26): 7.57 µM (active)

CCC(C(=O)O)C1CCC(C)C(C(C)C(O)C(C)C(=O)C(CC)C2OC3(C=CC(O)[C@@]4(CC[C@](C)(C5CC[C@@](O)(CC)C(C)O5)O4)O3)C(C)CC2C)O1 (some centres not stated)
Potency (PC26): 0.478 µM (active)
